Test results published in PubChem BioAssay (EPA / NIEHS).
Active and inactive are the calls of the source. How the source made its calls: active means hit-call score of the fitted dose curve at least 0.9, where 1 is the maximum; inactive means score below 0.9.

Tests used:
[1] = BSK_3C_SRB: Viability Assessment in the BioMAP Diversity Plus: 3C Assay (AID 2283023); conditions: primary human endothelial cells (HUVEC);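 further: fitted both ways against DMSO so a hit may be signal rise or drop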
In short: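 Primary human umbilical vein endothelial cells in the 3C system were read 24 h after compound dosing. Total protein was stained with 0.1% sulforhodamine B after 10% TCA fixation and read at 560 nm, with bidirectional fitting against DMSO as baseline.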

[2] = read-out: Matrix Metallopeptidase 1 (MMP1), MMP1 (gene 4312); test: BSK_BE3C_MMP1: BioMAP Diversity Plus: BE3C Assay for Matrix Metallopeptidase 1 (MMP1) Biomarker Activity (AID 2283024); conditions: primary human bronchial epithelial cells; actives raise or lower the signal
In short: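 ELISA measurement of MMP-1 after 24 h compound exposure of primary human bronchial epithelial cells. Changes in either direction fitted relative to DMSO; parallel SRB staining checked overt cytotoxicity.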

[3] = BSK_3C_Vis: BioMAP Diversity Plus: 3C Assay for Morphology Visualization (AID 2283025); conditions: primary human endothelial cells (HUVEC);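 further: fitted both ways so gain or loss versus DMSO counts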;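 on AC50: light microscopy image of cell morphology used as background control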
In short: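 Light-microscopy visualization of HUVEC cultures at 24 h post-treatment, with DMSO as baseline for bidirectional fitting.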

[4] = BSK_4H_SRB: Viability Assessment in the BioMAP Diversity Plus: 4H Assay (AID 2283027); conditions: primary human endothelial cells (HUVEC);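 further: cells exposed to compound for 24 h before staining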;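 on AC50: curves fitted both ways versus DMSO so AC50 may be loss or gain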
In short: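 Cytotoxicity readout: sulforhodamine B (0.1%) staining of total protein after 10% TCA fixation, measured at 560 nm in human umbilical vein endothelium at 24 h. DMSO set the baseline; fitting was bidirectional.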

[5] = BSK_BE3C_SRB: Viability Assessment in the BioMAP Diversity Plus: BE3C Assay (AID 2283028); conditions: primary human bronchial epithelial cells;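 on AC50: fitted both ways so AC50 may mark signal gain or loss versus DMSO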
In short: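 Human primary bronchial epithelial cells were exposed to test chemicals for 24 h. Total protein in parallel cultures was then measured by staining with 0.1% sulforhodamine B after 10% TCA fixation, with absorbance read at 560 nm. Activity was fitted bidirectionally against DMSO.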

[6] = read-out: Thrombomodulin, THBD (gene 7056); test: BSK_3C_Thrombomodulin: BioMAP Diversity Plus: 3C Assay for Thrombomodulin Biomarker Activity (AID 2283029); conditions: primary human endothelial cells (HUVEC); actives raise or lower the signal
In short: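 ELISA measurement of thrombomodulin on HUVEC surface 24 h after chemical dosing; activity fitted in both directions relative to DMSO vehicle.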

[7] = read-out: Urokinase-type plasminogen activator receptor (uPAR), PLAUR (gene 5329); test: BSK_4H_uPAR: BioMAP Diversity Plus: 4H Assay for Urokinase-type plasminogen activator receptor (uPAR) Biomarker Activity (AID 2283030); conditions: primary human endothelial cells (HUVEC); actives raise or lower the signal
In short: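 Primary human umbilical vein endothelial cells were exposed to chemical for 24 h before cell-surface uPAR was quantified by ELISA. Activity was fitted bidirectionally against the DMSO negative control baseline.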

[8] = read-out: Vascular endothelial growth factor receptor 2 (Homo sapiens) (UniProt P35968); test: BSK_4H_VEGFRII: BioMAP Diversity Plus: 4H Assay for Vascular endothelial growth factor receptor 2 (VEGFR2) Biomarker Activity (AID 2283031); conditions: primary human endothelial cells (HUVEC); actives raise or lower the signal;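 on AC50: cell-surface VEGFR2 protein level quantified by ELISA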
In short: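 Primary human umbilical vein endothelial cells in the BioMAP 4H system were dosed with test chemical, and 24 h later VEGFRII was measured by ELISA. Activity was fitted bidirectionally against DMSO as negative control and baseline.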

[9] = read-out: Human Leukocyte Antigen - DR isotype (HLADR), HLA-DRA (gene 3122); test: BSK_BE3C_HLADR: BioMAP Diversity Plus: BE3C Assay for Human Leukocyte Antigen - DR isotype (HLADR) Biomarker Activity (AID 2283032); conditions: primary human bronchial epithelial cells; actives raise or lower the signal
In short: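 Cell-surface HLA-DR ELISA readout at 24 h after dosing in the BE3C primary human lung bronchial epithelial system; gain or loss of signal against DMSO, with parallel sulforhodamine B staining of total protein for overt cytotoxicity.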

[10] = read-out: Vascular cell adhesion molecule 1 (VCAM1), VCAM1 (gene 7412); test: BSK_4H_VCAM1: BioMAP Diversity Plus: 4H Assay for Vascular cell adhesion molecule 1 (VCAM1) Biomarker Activity (AID 2283033); conditions: primary human endothelial cells (HUVEC); actives raise or lower the signal
In short: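 VCAM-1 ELISA read 24 h after chemical dosing of HUVEC in the BioMAP 4H system, with gain or loss of signal fitted relative to DMSO. Parallel SRB staining (560 nm) checked overt cytotoxicity.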

[11] = read-out: Interferon-gamma inducible Protein 10 (IP10), CXCL10 (gene 3627); test: BSK_BE3C_IP10: BioMAP Diversity Plus: BE3C Assay for Interferon-gamma inducible Protein 10 (IP10) Biomarker Activity (AID 2283034); conditions: primary human bronchial epithelial cells; actives raise or lower the signal
In short: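 IP-10 quantified by ELISA in human primary bronchial epithelial cell cultures at 24 hours post-dosing. Gain or loss of signal fitted relative to DMSO; parallel SRB staining assessed overt cytotoxicity.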

[12] = read-out: Monokine induced gamma interferon (MIG), CXCL9 (gene 4283); test: BSK_BE3C_MIG: BioMAP Diversity Plus: BE3C Assay for Monokine induced gamma interferon (MIG) Biomarker Activity (AID 2283035); conditions: primary human bronchial epithelial cells; actives raise or lower the signal
In short: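 hu bronchial epithelial 1° cells, 24 h cpd; MIG by ELISA; bidirectional fit, DMSO = baseline.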

[13] = read-out: Transforming growth factor beta 1 (TGFb1), TGFB1 (gene 7040); test: BSK_BE3C_TGFb1: BioMAP Diversity Plus: BE3C Assay for Transforming growth factor beta 1 (TGFb1) Biomarker Activity (AID 2283036); conditions: primary human bronchial epithelial cells; actives raise or lower the signal
In short: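 ELISA readout of TGF-b1 from human lung bronchial epithelial primary cells, taken 24 h post-treatment. Gain or loss of signal fitted relative to DMSO baseline, with parallel SRB staining for overt cytotoxicity.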

[14] = read-out: Plasminogen activator inhibitor-1 (PAI1), SERPINE1 (gene 5054); test: BSK_BE3C_PAI1: BioMAP Diversity Plus: BE3C Assay for Plasminogen activator inhibitor-1 (PAI1) Biomarker Activity (AID 2283037); conditions: primary human bronchial epithelial cells; actives raise or lower the signal
In short: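 PAI-1 was measured by ELISA in human primary bronchial epithelial cultures 24 h after chemical dosing, with cytotoxicity checked by SRB total-protein staining in parallel cultures. Activity was fitted in both directions relative to DMSO.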

[15] = read-out: urokinase plasminogen activator (uPA), PLAU (gene 5328); test: BSK_BE3C_uPA: BioMAP Diversity Plus: BE3C Assay for urokinase plasminogen activator (uPA) Biomarker Activity (AID 2283038); conditions: primary human bronchial epithelial cells; actives raise or lower the signal
In short: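 Human primary bronchial epithelial cells were exposed to chemical for 24 h, then uPA levels were measured by ELISA. Responses were fitted bidirectionally against DMSO as negative control and baseline. Parallel SRB staining of total protein gauged overt cytotoxicity.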

[16] = read-out: Urokinase-type plasminogen activator receptor (uPAR), PLAUR (gene 5329); test: BSK_BE3C_uPAR: BioMAP Diversity Plus: BE3C Assay for Urokinase-type plasminogen activator receptor (uPAR) Biomarker Activity (AID 2283039); conditions: primary human bronchial epithelial cells; actives raise or lower the signal
In short: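 uPAR levels were measured by ELISA after 24 h compound treatment of primary human bronchial epithelial cells, fitted in both directions relative to DMSO. Parallel SRB staining served as the cytotoxicity read-out.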

[17] = read-out: Interleukin-6 (IL6), IL6 (gene 3569); test: BSK_CASM3C_IL6: BioMAP Diversity Plus: CASM3C Assay for Interleukin-6 (IL6) Biomarker Activity for (AID 2283040); conditions: primary human coronary artery smooth muscle cells; actives raise or lower the signal
[18] = read-out: Tissue plasminogen activator (tPA), PLAT (gene 5327); test: BSK_BE3C_tPA: BioMAP Diversity Plus: BE3C Assay for Tissue plasminogen activator (tPA) Biomarker Activity (AID 2283041); conditions: primary human bronchial epithelial cells; actives raise or lower the signal
In short: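 tPA measured by ELISA 24 h after dosing human primary bronchial epithelial cells (BE3C system). Changes in either direction were fitted against DMSO. Parallel cultures were stained with SRB to flag overt cytotoxicity.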

[19] = read-out: Interleukin-8 (IL8), CXCL8 (gene 3576); test: BSK_CASM3C_IL8: BioMAP Diversity Plus: CASM3C Assay for Interleukin-8 (IL8) Biomarker Activity (AID 2283042); conditions: primary human coronary artery smooth muscle cells; actives raise or lower the signal;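 further: IL-8 protein level quantified by ELISA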

Measured: AC50

CCOC(=O)C(O)(c1ccc(Cl)cc1)c1ccc(Cl)cc1
active: [1] 34.5 µM | [2] 8.5 µM | [3] 37.3 µM | [4] 32.2 µM | [7] 31.3 µM | [8] 27.9 µM | [10] 30.7 µM | [11] 31.1 µM | [14] 14.7 µM
inactive: all other assays above

O=C(O)C(F)(F)C(F)(F)C(F)(F)C(F)(F)C(F)(F)F
inactive: all assays above

O=C(NC(=O)c1cc(F)c(F)cc1Cl)Nc1cc(F)ccc1N1CCC(C(=O)O)CC1
not listed: [9]
inactive: all other assays above

Sc1ccccc1
not listed: [9]
inactive: all other assays above

C=CC(N)=O
not listed: [9]
inactive: all other assays above

Cc1ccccc1[N+](=O)[O-]
not listed: [9]
inactive: all other assays above

Cc1cc2c3c(c1)C(c1ccccc1)=N[C@@H](NC(=O)c1ccncc1)C(=O)N3CC2
not listed: [9]
inactive: all other assays above

Clc1ccc(Cl)cc1
inactive: all assays above

CCNc1nc(NC(C)C)nc(SC)n1
not listed: [9]
inactive: all other assays above

CCOP(=S)(OCC)SCSC(C)(C)C
not listed: [9]
inactive: all other assays above

ClC1=C(Cl)[C@]2(Cl)[C@@H]3[C@H]4C[C@H]([C@@H]5O[C@H]45)[C@@H]3[C@@]1(Cl)C2(Cl)Cl
active: [1] 9.88 µM | [2] 7.22 µM | [4] 3.97 µM
not listed: [9]
inactive: all other assays above

Cc1cc(-c2ccc(N)c(C)c2)ccc1N
inactive: all assays above

C=CC(=O)NCNC(=O)C=C
inactive: all assays above

CC1=C2C[C@H]3[C@@H](CC=C4C[C@@H](O)CC[C@@]43C)[C@@H]2CC[C@]12O[C@@H]1C[C@H](C)CN[C@H]1[C@H]2C
active: [3] 4.9 µM
not listed: [9]
inactive: all other assays above

CC(c1ccc(O)cc1)(c1ccc(O)cc1)c1ccc(O)cc1
active: [1] 28 µM | [3] 39 µM | [4] 20 µM | [7] 30.8 µM | [9] 2.08 µM | [10] 24 µM | [11] 2.57 µM | [12] 2.2 µM | [13] 1.92 µM | [14] 3.29 µM | [15] 3.25 µM | [16] 2.4 µM | [18] 3.85 µM
inactive: [2] | [5] | [6] | [8] | [17] | [19]

c1ccc(-c2ccccc2)cc1
not listed: [8]
inactive: all other assays above

O=NN(c1ccccc1)c1ccccc1
inactive: all assays above

CCSC(=O)N(CC)C1CCCCC1
not listed: [9]
inactive: all other assays above

CCCCCCCCCc1ccc(O)cc1
active: [1] 15.5 µM | [2] 16.7 µM | [3] 38.7 µM | [4] 14.9 µM | [5] 15.1 µM | [7] 16.9 µM | [10] 15.8 µM | [11] 13.1 µM | [12] 18.5 µM | [13] 16.4 µM | [14] 15.7 µM | [15] 15.1 µM | [16] 15.7 µM | [17] 27.8 µM | [18] 7.58 µM | [19] 33 µM
inactive: [6]

COS(=O)(=O)OC
not listed: [9]
inactive: all other assays above

CN(C)c1nc(=O)n(C2CCCCC2)c(=O)n1C
not listed: [9]
inactive: all other assays above
